Shown are actives, neighbours in structure and some others; about 15% of the full set was active somewhere.
TDP1 cell noCPT: qHTS for Inhibitors of human tyrosyl-DNA phosphodiesterase 1 (TDP1): qHTS in cells in absence of CPT | DT40 Tdp1-/- hTDP1 cells, no CPT, ATP luminescence, 48 h | AID 686978, 2013 | Potency, µM (top dose mostly 46.2 µM), without a hit: at the highest dose activity change, negative = growth inhibition, actives largely listed as inhibitors | hit rate 15% among 420,000; further: nearly all actives have a fitted effect of over 55% in size
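No-CPT arm: Tdp1-/-;hTDP1 DT40 cells (400/well) plus compounds, incubated ≥48 hr at 37 °C. Readout CellTiter-Glo luminescence.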
ELG1 repair inh: inhibitors of ELG1-dependent DNA repair in HEK293T cells; HEK293T ELG1-luciferase reporter, luminescence, 16 h; DNA damage induced by 5-fluorouridine; Potency, µM (highest dose often 46.1 µM), without a hit: top-dose activity change, negative = inhibition, actives largely listed as inhibitors; hit rate 2.3% among 330,000; further: nearly all actives have a fitted effect of over 55% in size
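In this reporter screen, reduction of luminescence relative to DMSO vehicle indicated activity. Compounds and 5-fluorouridine were added together to 2,000 cells per well, incubated for 16 hr at 37 °C, then developed with ONE-Glo.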
RORgamma inh: inhibitors of mouse ROR gamma transcriptional activity; P51450; Drosophila S2 Gal4-RORgamma UAS-luciferase reporter, 20 h; Potency, µM (highest dose often 53.6 µM), for the others: at the top dose activity change, negative = inhibition, usual class: inhibitors; hit rate 5.4% among 310,000; AID 2551; further: nearly all actives have a fitted effect of over 60% in size
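Schneider cells (Drosophila), stable Gal4 DBD–ROR gamma + UAS-luc; 1 hr cmpd preincubation; Cu2+ induction 700 uM final; 20 hr ambient; luminescence.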
Gal4-VP16 FLuc: counter-screen for ROR gamma inhibitors: Gal4-VP16 reporter; Drosophila S2 Gal4-VP16 UAS-luciferase, luminescence, 20 h; hit rate 3.5% among 310,000; AID 2546; Potency, µM (doses to about 53.6 µM), inactives show top-dose activity, negative = inhibition, usual class: inhibitors;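 further: Gal4-VP16 expression switched on by copper sulfate through the metallothionein promoter; nearly all actives have a fitted effect of over 50% in size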
TDP1 cell CPT: DT40-hTDP1 cell growth loss with CPT; chicken DT40 Tdp1-/-;hTDP1 cells + 20 nM CPT, ATP luminescence, 48 h; AID 686979; hit rate 12% among 420,000; Potency, µM (top dose mostly 46.2 µM), inactives show at the highest dose activity change, negative = growth inhibition, hits mostly inhibitors; further: nearly all actives have a fitted effect of over 55% in size
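Chicken DT40 Tdp1-/- cells stably complemented with human TDP1 were seeded at 400 cells/well in medium containing 20 nM camptothecin, exposed to pin-transferred compounds, and grown at 37 °C for at least 48 hr. Viability was read as ATP luminescence.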
12-LOX inh: inhibitors of human 12S-lipoxygenase ALOX12 | P18054 | purified 12hLO, xylenol orange hydroperoxide absorbance | Potency, µM (series often up to 108 µM), for the others: top-dose activity change, negative = inhibition, usual class: inhibitors | hit rate 1.1% among 580,000
Target sequence (P18054 whole entry, looked up): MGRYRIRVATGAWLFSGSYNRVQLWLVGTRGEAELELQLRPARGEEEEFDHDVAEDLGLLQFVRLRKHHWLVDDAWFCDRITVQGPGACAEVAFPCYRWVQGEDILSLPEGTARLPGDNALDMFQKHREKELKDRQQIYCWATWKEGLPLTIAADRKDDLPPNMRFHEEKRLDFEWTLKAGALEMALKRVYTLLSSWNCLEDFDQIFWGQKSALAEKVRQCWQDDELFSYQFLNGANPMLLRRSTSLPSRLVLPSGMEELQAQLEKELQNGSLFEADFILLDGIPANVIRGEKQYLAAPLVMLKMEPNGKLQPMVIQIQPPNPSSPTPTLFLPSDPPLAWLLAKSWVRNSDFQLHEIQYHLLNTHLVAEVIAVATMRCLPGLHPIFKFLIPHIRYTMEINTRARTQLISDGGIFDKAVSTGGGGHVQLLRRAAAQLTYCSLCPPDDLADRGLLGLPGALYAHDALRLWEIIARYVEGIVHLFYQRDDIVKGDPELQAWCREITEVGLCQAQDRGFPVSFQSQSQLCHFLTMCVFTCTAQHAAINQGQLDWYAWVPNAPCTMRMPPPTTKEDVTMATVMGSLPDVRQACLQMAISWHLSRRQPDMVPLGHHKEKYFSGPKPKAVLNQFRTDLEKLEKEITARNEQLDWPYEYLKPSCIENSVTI
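Hydroperoxide product was detected by ferrous iron/xylenol orange as the 573 to 405 nm absorbance ratio. Arachidonic acid at 40 uM (final) was turned over for 30 min at room temperature by 150 nM human 12hLO, pH 7.0 Hepes buffer, after 15 min compound preincubation.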
The depositor's hits bear a star; ! = a repeat was not active; [ ] = remark or other dose. The call rests on the fitted dose curve; in most records, active means well fitted curve in the direction sought with a large enough effect; inconclusive means small, poorly fitted or top-dose-only effect, or another doubt; inactive means no such curve, though single readings can be large; an effect the other way counts as inactive or inconclusive. On the % scale 0 is the no-effect control and ±100 the full control effect; potency means the concentration at half of the fitted maximal effect.

CC(=O)N1CCC(N2C[C@@H](F)[C@@H](OCc3nc4ccccc4[nH]3)C2)CC1 was read as 12-LOX inh 9.8%[176 µM].
`COCCN1CCC(N2CCN(C(=O)C3CCCC3)CC2)C1=O` (configuration not stated) gave 12-LOX inh 57.9%.
`COc1ccccc1NC(=O)Nc1nc(C(N)Cc2ccc(C(F)(F)F)cc2)cs1` (configuration not stated) gave TDP1 cell noCPT 14.6µM*, TDP1 cell CPT 13µM* and 12-LOX inh inconclusive.
For CCOC(=O)c1c(C)[nH]c(C)c1S(=O)(=O)N1CCC(C(=O)N2CCN(c3cc(C)ccc3C)CC2)CC1 the results were TDP1 cell noCPT 23.1µM*, TDP1 cell CPT 23.1µM* and 12-LOX inh -49.5%.
For CC(=O)NCCCC(=O)N1CCC2(CC1)CN(C(=O)NC(C)C)Cc1ccccc1O2 the results were 12-LOX inh 11.2%[6.33 µM].
For COC(=O)CN1C(C(=O)c2ccccc2)=C(OC(=O)c2ccccc2)c2ccccc2S1(=O)=O the results were TDP1 cell noCPT 25.9µM*, TDP1 cell CPT 16.4µM* and 12-LOX inh -18.2%.
CCCN(CCC)C(=O)Cn1c(=O)n(-c2cccc(C)c2)c(=O)c2c1c1cc(OC)ccc1n2C was read as TDP1 cell noCPT 23.1µM*, TDP1 cell CPT 14.6µM* and 12-LOX inh 0.0%.
Screening O=C1CCCC2=C1C(c1ccsc1)CC(=O)N2c1cccc(C(F)(F)F)c1 (configuration not stated) returned 12-LOX inh 4.6%.
`CCCCCCCCCOC(=O)C[n+]1csc(CCO)c1C` gave TDP1 cell noCPT 10.3µM*, ELG1 repair inh 7.8%, RORgamma inh 25.7%, Gal4-VP16 FLuc -15.9%[0.365 µM], TDP1 cell CPT inconclusive and 12-LOX inh 0.0%.
Cc1ccc(-c2nnc(-c3ccccc3)c(N3CCOCC3)n2)cc1 was read as TDP1 cell noCPT 16.4µM*, ELG1 repair inh inconclusive, RORgamma inh -0.3%, Gal4-VP16 FLuc -3.8%, TDP1 cell CPT inconclusive and 12-LOX inh -18.9%.
Cc1cc(C(=O)CCl)c(C)n1-c1ccon1 was read as TDP1 cell noCPT 2.91µM*, ELG1 repair inh 17.7%, RORgamma inh 8.91µM*, Gal4-VP16 FLuc inconclusive, TDP1 cell CPT 2.31µM* and 12-LOX inh -13.6%.
Screening COc1cccc(OCc2cc(/C=N/Nc3ccc(C(=O)O)cc3)ccc2OC)c1 returned TDP1 cell noCPT 20.6µM*, ELG1 repair inh inconclusive, RORgamma inh 0.282µM*, Gal4-VP16 FLuc 7.94µM*, TDP1 cell CPT 20.6µM* and 12-LOX inh 0.0%.
Screening c1ccc(Oc2cccc3cccnc23)nc1 returned TDP1 cell noCPT 1.2%, ELG1 repair inh 4.1%, RORgamma inh 7.1%, Gal4-VP16 FLuc -0.6%, TDP1 cell CPT 7.0% and 12-LOX inh -27.1%.
`Cc1ccc(C)c(CS(=O)(=O)Cc2noc(C(C)(C)C)n2)c1` gave 12-LOX inh 9.1%.
O=C(CCCN1C(=O)c2cccc3cccc(c23)C1=O)N1CCN(c2ccc(F)cc2)CC1 was read as TDP1 cell noCPT 16.4µM*, ELG1 repair inh inconclusive, RORgamma inh 35.1%, Gal4-VP16 FLuc -1.3%, TDP1 cell CPT inconclusive and 12-LOX inh -14.3%.
`O=C(NCCOCCn1c(=O)oc2ccccc21)Nc1ccc(F)cc1` gave TDP1 cell noCPT inconclusive, TDP1 cell CPT 16.4µM* and 12-LOX inh -18.4%.
Screening COC(=O)Cc1ccc(N(Cc2ccccc2F)S(=O)(=O)c2ccc(Cl)cc2)cc1 returned TDP1 cell noCPT 14.6µM*, ELG1 repair inh -5.6%, RORgamma inh 39.9%, Gal4-VP16 FLuc -16.7%, TDP1 cell CPT inconclusive and 12-LOX inh -10.7%.
For COc1ccc(OC)c([S+](=O)([O-])c2nnn3c2nc(N2CCC(F)CC2)c2ccccc23)c1 the results were 12-LOX inh -0.3%[6.33 µM].

High-throughput results as filed in PubChem.
